The source of these data is PubChem BioAssay AID1508600 (Functional Genomics Laboratory (NCATS/FGL), 2020).

Among all 53,000 sequences or so, about 3,700 (7%) were called active.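 The calls were made as follows: active = gene knockdowns whose robust z-score for IL-1 alpha signal is at least 2 or at most -2, so actives lie on both sides; inactive = the rest.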 The entries come from a sample that favours actives as a whole.

The nature of this experiment: Components of the Cytosolic LPS Sensing Pathway: Gene Identification via Genome-wide siRNA Screen.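 Also: robust z of the log signal after scaling to non-targeting control siRNA wells of the plate.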 The following applies: RAW264.7 macrophages, IL-1a HTRF, actives lie on both sides, screened at 100 nM (by protocol), cells primed 5 h with Pam3CSK4 first. Summed up: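 RAW264.7; siRNA 100 nM final, RNAiMAX, 48h 37 degrees C; Pam3CSK4 5 h; LipidA + TransIT-TKO 24 h; IL-1a HTRF; CellTiter-Glo viability; robust z vs negative-control median.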
(Time-resolved FRET reads energy transfer from a long-lived donor to a nearby acceptor.)
For GGCAUAUACACAAUUGAUATT against Arsk, the z-score was -1.27 (inactive).

For the sequence GCUGUGCAAGCAAUAUCUATT against Hnrnpm, the z-score was 0.423 (inactive).

GCCAUAACCUACAUUGUCATT against Loxhd1: the z-score was -2.86 (active).

As for GGUUUACAGCAUCAUUAAATT against Shmt1, the z-score is 0.345 (inactive).

GCAAAUGUUGCCCAUCGUGTT against Ppp2r1b: the z-score is 0.44 (inactive).

Turning to GGCAAAGACAAGAAGCUGUTT against Drap1, the z-score was -0.445 (inactive).

Take GGCUUUGGUCAAGGAGAAGTT against Pias4: the z-score was -1.32 (inactive).

In the case of CCGACGGAUAGCUUGGAUGTT against Fgb, the z-score is -0.214 (inactive).

For GCGAUUGAGCAGUGAAUAATT against Fam216b, the z-score is 1.06 (inactive).

As to GGUUAGAGGAAAGGUUUAUTT against Htr1f, the z-score is 5.07 (active).

As for GGAGACUGGAGAGCAAAAUTT against Krt18, the z-score is -1.44 (inactive).

Consider GCUGUUAGACCUCUUGAUUTT against Olfr1164, for which the z-score was 0.0632 (inactive).

On to GGCUUUGGCAUGAUUGGCCTT against Tmem214, for which the z-score was -2.72 (active).

Take GGGCCUGAUCUACCUGUUUTT against Slc6a18: the z-score was 0.255 (inactive).

As to GGUCAUCUCCAAACCCUCCTT against Rbpj, the z-score is 1.51 (inactive).

For the sequence GGUUGGCUUGGAAAUGGGATT against Nanos2, the z-score was 1.7 (inactive).

On to GCUCGUUUGUGUAUAAGGATT against 4930503L19Rik, for which the z-score is 0.276 (inactive).

As for GGUUGGUUUGGAGAAGGCATT against Krt35, the z-score was 2.91 (active).

With “GGAACCAAAAGCCUGGCGATT against Pkd1l3”, the z-score is -1.68 (inactive).

On to GGUCGCUGGAGACCUUAGUTT against Hjurp, for which the z-score is -1.88 (inactive).

For GCUUGGACCAUAAAUACUGTT against Senp5, the z-score was 0.051 (inactive).

As for GGUAUGAGUACAAAUACUGTT against Tek, the z-score was 1.97 (inactive).

For CGGACACAUGAUUGUCUUCTT against Npas1, the z-score is 1.25 (inactive).

As for GGUGCACUCUGUCAGUUCATT against Col27a1, the z-score was -0.352 (inactive).

Regarding GGGUUAUAGGUGUGUGUGCTT against Gemin6, the z-score is -0.389 (inactive).

As for GGUGCAUGUCUUCAUCCACTT against Rnase12, the z-score was 3.04 (active).

GCAUAACUCCCAUCCAUAGTT against Glra2: the z-score is -0.622 (inactive).

Turning to GGAUCUCGGGAAAAAGUUGTT against Spesp1, the z-score is 0.185 (inactive).

Regarding GGAGGAGCGUACUAUUUAATT against Slc12a2, the z-score was 3.34 (active).

As to GGAUACAUUCCAGACAUACTT against Map3k2, the z-score is -0.0192 (inactive).

On to GGAGUCAAAAAAAAUGCAATT against Ribc1, for which the z-score was 1.17 (inactive).

Regarding GGGAAAUGGAGGAUAAUUATT against Zmat1, the z-score is -0.172 (inactive).

Regarding CCUCGAGUUCGGAAACAGATT against Chd8, the z-score was -1.06 (inactive).

In the case of GGAAAACUACCUCUUUUGATT against Cbll1, the z-score is 1.4 (inactive).

Consider GGGCAAAUGAUAUAAGGAUTT against Ndufa12, for which the z-score was -0.585 (inactive).

Regarding AGACUCGUACACGCAGGAATT against Ggn, the z-score is 0.882 (inactive).

As for GGUCUUCUGUCCAUUAGUGTT against Pigc, the z-score is 0.14 (inactive).

Regarding CGCUAUGAGGCAGCUAAUUTT against Psma6, the z-score was -2.27 (active).

As for “CCUAGACAAUACUUGCCUGTT against Gpr180”, the z-score is 0.873 (inactive).

Regarding GGAGAUGGACUCACUGAUGTT against Zscan20, the z-score was -1.32 (inactive).

For CCCAACACAAUAUUUGCCATT against Nfyc, the z-score is 0.019 (inactive).

On to GGGUGUGAGGGAUUUCAUCTT against Ndufa2, for which the z-score was 2.22 (active).

For the sequence CCUGGAUACCUUCAACUAUTT against Galnt14, the z-score is -0.209 (inactive).

Consider CCUGUAAUGAGUAUGACAUTT against Commd10, for which the z-score was 0.397 (inactive).

Regarding CCAUUCGAGAUGAGAAGAATT against Gcc1, the z-score is -0.287 (inactive).

As for GGAACAUGUCUCCUGAUCUTT against Add3, the z-score was -1.07 (inactive).

Regarding CCUACGUCCAGUAGUGCAGTT against Ahdc1, the z-score was 1.43 (inactive).

On to GCUUGGUAGAGAUGUUAAATT against Ryr3, for which the z-score was -0.119 (inactive).

On to GGAUACCAAGCAUCGGAAGTT against Tfap2e, for which the z-score was -0.0352 (inactive).

On to GGUGGAAGCAAGAGAAAAUTT against Tnp1, for which the z-score is 2.03 (active).

CGGCAAGAUGUCUACUAACTT against Wdtc1: the z-score was 0.655 (inactive).

As to GGUGAACGAACAUUGGUAUTT against Sorbs3, the z-score was -0.614 (inactive).

For GGGUGAUUUCUACCUUCAATT against D630003M21Rik, the z-score was -0.496 (inactive).

With GGCAUUGAAUUAAAGAUACTT against Myct1, the z-score is -1.06 (inactive).

As to GGUGGUAGCUUUGUACUUUTT against Nxnl2, the z-score is 0.829 (inactive).

Regarding GGAUGUGCCAUUGAAGAUCTT against Atg4c, the z-score is 2.07 (active).

As to GGUUUUCAGUACAUCCUGGTT against Cryba4, the z-score is 0.183 (inactive).

CCAUCUAUUACGGAACGGGTT against Olfr324: the z-score was 1.36 (inactive).

As for GGAGACCUUCAGCUUGGAATT against Zfp260, the z-score is 0.0537 (inactive).

As for CCCGUUGUAUACAAAUACCTT against Tmem41b, the z-score is 0.579 (inactive).

Consider GAUGUACUUGAUAAAGCCUTT against Ugt2b37, for which the z-score was 3.68 (active).

Turning to GGAGCUGAACCUGAGCUAUTT against Tlr9, the z-score is -0.341 (inactive).

For CCAAACAAUGUUGUUUAGGTT against Rilpl1, the z-score is -0.965 (inactive).

Consider GGGAUUCACUCUUCUUUAGTT against Sebox, for which the z-score was 1.97 (inactive).

GUACCAGAAGUGAGUUCAGTT against Leap2: the z-score is -2.97 (active).

Turning to GCAGAGUGUGGUUAGUGGGTT against Cobl, the z-score was -0.218 (inactive).

As to CGCACAGAGAAUAAGGGAATT against Tcta, the z-score is 0.843 (inactive).

Take “GCAGCUAAGCACUGGAAAATT against Coq4”: the z-score is 0.318 (inactive).

CCUAUGCUAUGUAGUUUAATT against Adam21: the z-score is 5.58 (active).

GGAAAUCUCAGAAAUCAAATT against Pmf1: the z-score is -1.15 (inactive).

For GGAUGUGAUGACUCAUUUUTT against Zbtb8os, the z-score was 0.976 (inactive).

With GGUCAUCCUUCUAUUCUCUTT against Olfr648, the z-score was -2.01 (active).

Regarding GCCGAACGUGUUUAAACUCTT against Psd3, the z-score was 0.0404 (inactive).

Turning to GGUCUAAUACUCAAUAGACTT against Tmem200a, the z-score was 0.0917 (inactive).

Turning to GGAAAUGUUCUUCAUGUCATT against 1110038F14Rik, the z-score was -1.95 (inactive).

As to GGAAGUGCUCUGCUGUACATT against Eml6, the z-score was 0.655 (inactive).

Take CCGUCCAUUGCACUGGAUATT against Arntl2: the z-score was 0.024 (inactive).

For CCUCAAACCAUCAACAACCTT against Six3, the z-score is -2.04 (active).

For the sequence GGAAACUUCAGACUAGUCATT against Eif2s3y, the z-score was -0.0291 (inactive).

For GCACCUGAGCUUUCGAAUATT against Fam3a, the z-score was -0.373 (inactive).

Consider CCCAACAAUGCUGCACAUGTT against H1f8, for which the z-score is 0.157 (inactive).

For the sequence GGUCCUUUCCCAUAACCUGTT against Swap70, the z-score is -0.922 (inactive).

Turning to GUAUUUUACACUCUUGUGGTT against Olfr898, the z-score is -2.31 (active).

With GGAGUUCAAGACGGAGAAGTT against Gpr27, the z-score is 0.000428 (inactive).

For the sequence GGAAAUUUUGAACCUGACATT against Setd3, the z-score was 0.125 (inactive).

In the case of CCUUCUUAUUGCUUAACCCTT against Scd3, the z-score is 0.279 (inactive).

Take GGAAAGAGGGUUUAUUUUGTT against 4930556L07Rik: the z-score was 0.919 (inactive).

Consider GGUUGUAAGGAACUCUUGGTT against Slc22a29, for which the z-score was -0.628 (inactive).

In the case of GGGAAGUGCAUGCUCAUCUTT against Smarcal1, the z-score is -0.187 (inactive).

For the sequence GGAAGGAGGACAGAGGAAUTT against Tmem19, the z-score is 2.34 (active).

Take CCAGUCCUACUUAGCAAAGTT against Lrrc75a: the z-score was -1.48 (inactive).

As for GGAAAGUGACUGCAUGUUCTT against Pgp, the z-score is -1.3 (inactive).

As to GGACCACUACAUCAUAUACTT against Lcn4, the z-score is -1.17 (inactive).

Regarding GGAGUGGCUAUGUUUUCGATT against Hrg, the z-score was 0.658 (inactive).

As for CCUAAACCCAUUCCAGUCUTT against Dpm3, the z-score is 0.104 (inactive).

GCUCACCUGAGUCAAUGAUTT against Nr5a2: the z-score was -2.25 (active).

Turning to GGCAUCUGACGAUAAUGAUTT against Lman2l, the z-score is -0.337 (inactive).

As to CGGAGUAGCGAUUAUGGUGTT against Art5, the z-score is -0.535 (inactive).

For GGCUUUCAAGACACUUCUUTT against Ccl6, the z-score is -1.6 (inactive).

Consider GGACUACAGUCAUUAUUCATT against Sycp2, for which the z-score is 3.25 (active).

Regarding GCACAAGAAAUCGAAUAUGTT against Acr, the z-score is -0.00119 (inactive).

Turning to GGGCCAAUAGGAGUUCUUUTT against Tcf20, the z-score was 0.285 (inactive).

For GGACACAAGCCUAUUCCAATT against Rffl, the z-score is 1.59 (inactive).

On to GGUUUACCCAUCUUGGCCATT against Vwf, for which the z-score is -0.501 (inactive).

Turning to GCACAAUGGAAGGUGUCCUTT against Tas2r114, the z-score is 0.597 (inactive).

In the case of CGCAGACAGUUUGAGGCUGTT against Gpbp1, the z-score was -2.34 (active).

As for “GGAGACCUUACCACUUGAATT against Ephx1”, the z-score was -1.2 (inactive).

On to CCUUUGGUAAUCUCCAAAATT against Amph, for which the z-score was 0.862 (inactive).
